# Where “and” joins values, the source holds several entries; their conditions need not be identical. Identical values can stand only once. About 64,000 (15%) of roughly 420,000 compounds were called active. Roughly 27% stayed inconclusive and do not appear here. These entries were drawn from the full list. Unmarked numbers belong to inactive results. Calls follow the shape of the dose curve; as a rule, active = well fitted inhibition curve with a large enough effect; inconclusive = small, poorly fitted or top-dose-only effect; inactive = flat fitted curve, though single readings scatter.
# Assay: qHTS for Inhibitors of human tyrosyl-DNA phosphodiesterase 1 (TDP1): qHTS in cells in absence of CPT; also: nearly all actives have a fitted effect of over 55% in size
# Details: DT40 Tdp1-/- hTDP1 cells, no CPT, ATP luminescence, 48 h; activity change, negative = growth inhibition: at 46.2 µM (top of the series)
# In short: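 Compound effects on proliferation are scored in DT40 Tdp1-/-;hTDP1 cells in the absence of CPT. ATP levels (CellTiter-Glo luminescence) are recorded after a ≥48 hr, 37 °C incubation.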
# % is scaled to controls: 0 for no effect and ±100 for the full control effect; potency is read from the fitted curve at half-maximal effect.
Structure (SMILES),"activity change, negative = growth inhibition",Potency
O=C(NC1CCN(Cc2ccccc2)CC1)c1ccc(Oc2cc(Cl)cc(Cl)c2)o1,–,18.4 µM (active)
CSCCC(NS(=O)(=O)/C=C/c1ccccc1)C(=O)N1CCC(C)CC1 (stereo not given),-17%,–
O=C(c1cn(-c2ccccc2)nc1-c1cccnc1)N1CCCCC1,-1.78%,–
COc1ccc(Cc2nc(-c3ccccn3)no2)cc1OC,7.04%,–
COc1ccc(CCn2nnnc2C(c2ccccc2)N2CCN(C)CC2)cc1OC (stereo not given),-10.5%,–
COc1cc2ccccc2cc1C(=O)Nc1nc(C)c(C(C)=O)s1,-13.2%,–
O=c1c(F)cn(C2CCCO2)c(=O)n1Cc1ccccc1Cl (stereo not given),7.15%,–
CCC(=O)Nc1ccc(C(=O)Nc2cc(C)on2)cc1,2.69%,–
COc1cccc(OC)c1C(=O)Nc1ccc2c(c1)n(C)c(=O)n2C,17.7%,–
COc1cccc2c1CCC(NC(C)=O)C2=O (stereo not given),-4.13%,–
COc1cc(C(=O)NCC(c2ccco2)N2CCCC2)ccc1OCc1ccccc1 (stereo not given),-17.8%,–
CCOc1ccc(CNC(=O)C2CCC(=O)N2C2CCCC2)cc1OC (stereo not given),-16.4%,–
C/C(CC(=O)Nc1cccc(F)c1)=N\NC(=O)C(=O)NC1CCCCC1,-22.7%,–
COc1ccc(CCNC(=S)N2CCN(S(=O)(=O)c3ccc(F)cc3)CC2)cc1,3.3%,–
O=C(NCC(=O)N1CCCCCCC1)c1ccccc1Cl,12.3%,–
Cc1ccc(-c2nc(CSCC(=O)NC3CCN(Cc4ccccc4)CC3)c(C)o2)cc1,–,16.4 µM (active)
COc1cccc2cc(-c3nc(Cl)c4c5c(sc4n3)CC(C)CC5)c(=O)oc12 (stereo not given),-0.111%,–
COCCNC(=O)c1ccc(N2CCC3(CC2)OCCO3)c([N+](=O)[O-])c1,6.61%,–
O=C(Nc1cc(C(F)(F)F)ccc1Cl)c1ccc2c(c1)CCN2S(=O)(=O)c1ccccc1,–,11.6 µM (active)
O=C(NCc1ccccc1)c1cc(-c2cccc(Cl)c2)on1,-15.6%,–
CC(=O)N1CCSc2ccc(S(=O)(=O)N3CCC(C)CC3)cc21,–,14.6 µM (active)
Cc1ccc(S(=O)(=O)N2CCN(c3ncnc4ccccc34)CC2)cc1,–,820 nM (active) and 1.26 µM (active)

Structure (SMILES),"activity change, negative = growth inhibition",Potency
CCOc1ccc(/C=N/NC(N)=S)cc1,–,16.4 µM (active)
COc1ccc(-n2c(Cc3cccn3C)nnc2SCC(=O)Nc2cc(C)cc(C)c2)cc1,-1.68%,–
Cc1sc2ncnc(SCC(=O)NC3CCS(=O)(=O)C3)c2c1C (stereo not given),-15.7%,–
CCOC(=O)c1c(NC(=O)c2ccc(S(=O)(=O)N(C)CC3CCCO3)cc2)sc2c1CC(C)(C)NC2(C)C (stereo not given),-27.4%,–
CN(CCc1ccccc1)c1ccc([N+](=O)[O-])cn1,5.85%,–
CCOC(=O)C1(Cc2cccc(OC)c2)CCCN(C(=O)CCSC)C1 (stereo not given),-24.5%,–
CC(NC(=O)c1ccco1)c1ccc2c(c1)OCO2 (stereo not given),21.7%,–
CCNC(=S)N(CCN(CC)CC)Cc1cc2cc3c(cc2[nH]c1=O)OCO3,-4.4%,–
Cc1cc(C)c2oc(C(=O)Nc3ccc(S(=O)(=O)Nc4nccc(C)n4)cc3)cc(=O)c2c1,-26%,–
Cn1c(=O)oc2cc(S(=O)(=O)CCC(=O)NCCc3ccc(Cl)cc3)ccc21,5.12%,–
O=C(c1ccc(CS(=O)Cc2ccccc2Cl)o1)N1CCN(c2ccccc2)CC1 (stereo not given),–,20.6 µM (active)
NNC(=O)CSc1nnc(-c2ccccc2)n1-c1ccccc1,-0.662%,–
CN(Cc1ccccc1F)C(=O)C(Cc1ccccc1)NC(=O)c1ccccc1 (stereo not given),–,16.4 µM (active)
COc1ccc(NC(=O)CCCC2CCCCC2)c(OC)c1,-16.4%,–
COc1ccc(Cl)cc1NS(=O)(=O)c1cccc(C(=O)NC2CCC(O)CC2)c1 (stereo not given),-6.37%,–
CCCc1nnc(SCC(=O)N2C(C)CCCC2C)n1CC (stereo not given),-0.484%,–
CCOC(=O)N1CCc2c(sc3c2C(=O)NC(c2ccccc2F)N3)C1 (stereo not given),–,16.4 µM (active)
NC(=O)Cc1ccc2sc(-c3ccccc3)nc2c1,-21.5%,–
Cc1ccc(C(=O)NCCNC(=O)c2cnccn2)cc1,-18.1%,–
CCS(=O)(=O)N1CCC(n2c(C)nc3cccnc32)CC1,-0.165%,–
COc1cc(/C=C/C(=O)OCC(=O)N2CCOCC2)ccc1OCC#N,-18.8%,–
Cc1nnsc1C(=O)Nc1cccc(Cl)c1C,-1.62%,–

Structure (SMILES),"activity change, negative = growth inhibition",Potency
Cc1ccc(NC(=O)CN2CCc3ccccc3C2)cc1C,0.0925%,–
CC(C)(C)Nc1c(N)c(=O)oc2ccccc12,-10.6%,–
O=C(Nc1cccc(-c2nc3ncccc3o2)c1)c1ccco1,-25.7%,–
COc1ccc(NS(=O)(=O)c2ccc(C)c(C(=O)NNC(=O)c3csc(N4CCOCC4)n3)c2)cc1,-14%,–
CCc1nnc(NC(=O)c2ccc(S(=O)(=O)NC3CCCCC3)cc2)s1,-23.5%,–
CC(C)c1c(C(=O)N/N=C/c2ccc(-c3ccccc3)cc2)nnn1-c1nonc1N,1.96%,–
COCCCNC(=O)C1CC(=O)N(CCc2ccc(F)cc2)C1 (stereo not given),2.99%,–
CC/C(Cc1ccccc1)=N/NC(=O)CCn1nnc2ccccc21,0.293%,–
COCCN1C(=O)N[C@@H](CCc2ccccc2)[C@H](C(C)=O)[C@H]1C,-9.51%,–
O=C(NNC(=O)c1ccccc1O)c1ccccc1O,–,2.91 µM (active)
O=C(Nc1ccc(S(=O)(=O)Nc2nccs2)cc1)c1cccc(S(=O)(=O)N2CCOCC2)c1,15%,–
O=C(O)CC(Cc1ccccc1)C(=O)Nc1ccc([N+](=O)[O-])cc1 (stereo not given),-13.4%,–
O=C(Nc1ccccc1F)c1ccc(S(=O)(=O)N2CCCCCC2)cc1,-23%,–
Cc1cc(NC(=O)CCC(=O)N(Cc2ccccc2)C(C(=O)NC2CCCC2)c2ccc(C)o2)no1 (stereo not given),-28.1%,–
Cc1cc([N+](=O)[O-])nn1Cc1ccc(F)cc1,-28%,–
CCC(=O)c1ccc(OCC(=O)Nc2ccc(N3CCCCC3)cc2)cc1,–,20.6 µM (active)
COc1ccc(/C=C/CN2CCN(Cc3ccc(C)cc3)C(CCO)C2)cc1 (stereo not given),-11.8%,–
CC(C)c1nnc(NC(=O)C2CCCN2S(=O)(=O)c2ccc(Cl)cc2)s1 (stereo not given),–,inactive
OC[C@@H]1CN(C2CCCC2)C[C@H](n2cnc3c(NC4CCC4)ncnc32)O1,-14.2%,–
Cc1ccc(C)c2[nH]c(=O)c(CCNC(=O)c3cccs3)cc12,-24.4%,–
Cc1cccc(N2CCN(C(=O)CCSCc3ccccc3F)CC2)c1C,–,20.6 µM (active)

# Reference: PubChem BioAssay AID686978 (National Center for Advancing Translational Sciences (NCATS), 2013)
